Screening data deposited in PubChem BioAssay by several laboratories.
Wnt act – activators of Wnt/beta-catenin signaling; Wnt/beta-catenin reporter cell assay, activator, plate reader; activation, % at 9.35 µM; 1.2% of 300,000 active; in the data active = activation above about 30%, passing the limit was not always enough; inconclusive = no clear call, values can overlap the other calls
ssDAF12 agonist – activators of S. stercoralis DAF-12 nuclear receptor; HEK293 ssDAF-12/GRIP1 lit1-tk-luc reporter, luminescence; % of 3 µM dafachronic acid response; activation, % at 6.8 µM; 1% of 370,000 active;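 active = activation above the mean over all tested compounds plus 3 SD, cut at about 0.9% in these data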
hcDAF12 agonist – H. contortus DAF-12 activation, primary screen; HEK293 hcDAF-12 lit1-tk-luc reporter, luminescence; 0% DMSO, 100% Δ7-dafachronic acid; activation, % at 6.8 µM; 1.4% of 370,000 active; AID 652067;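 active = activation above the mean of all tested compounds plus 3 SD, cut at about 5.5% in these data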
esBAF inh – inhibitors of esBAF chromatin remodeling in mouse ES cells; AID 602393; reporter increase, % at 12.5 µM; Bmi1-luciferase knock-in reporter, 24 h; 100% = twice the neutral-well signal; 2% of 350,000 active; in the data active = activation above about 40%; inconclusive = no clear call, values can overlap the other calls;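 also: a rise in the Bmi1 reporter signal indicates esBAF inhibition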
hgDAF12 agonist – hgDAF-12 agonism, primary luciferase screen; HEK293 GAL4-hgDAF12 UAS-luciferase reporter, agonist luminescence; normalized to butyrate control; activation, % at 6.8 µM; 1.8% of 370,000 active;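 active = activation above a cutoff set at the mean of all screened compounds plus 3 SD, cut at about 10% in these data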
DAX1 StAR inh – blocks DAX1 repression of SF-1 activated StAR promoter. HEK293T StAR-luciferase reporter, SF-1/DAX-1 repression relief. inhibition, % at 6.8 µM. 1.1% of 370,000 active. AID 652010;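 active = inhibition above the mean over all tested compounds plus 3 SD, cut at about 3.6% in these data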;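 also: higher inhibition means more luminescence from relief of DAX-1 repression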
hgDAF12 conf – confirmation of H. glycines DAF-12 agonists | shares compounds with hgDAF12 agonist | HEK293 GAL4-hgDAF12 luciferase reporter, agonist mode; percent of butyrate response | activation, % at 6.8 µM | 80% of 3,300 active | AID 743050;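 active = mean activation over triplicate wells above the hit cutoff derived from the earlier primary screen, cut at about 11% in these data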
LXRb DAF12 ctr – activates human LXR-beta, counter-screen for DAF-12 agonists; HEK293 Gal4-LXR luciferase reporter, 24 h; shares compounds with hgDAF12 agonist; AID 743051; activation, % at 6.8 µM; 3,300 tested, under 10 active;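 active = mean activation of the triplicate above a set limit carried over from the primary screen, none filed active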
Target sequence (P55055 whole entry, looked up, the tested form may be a part): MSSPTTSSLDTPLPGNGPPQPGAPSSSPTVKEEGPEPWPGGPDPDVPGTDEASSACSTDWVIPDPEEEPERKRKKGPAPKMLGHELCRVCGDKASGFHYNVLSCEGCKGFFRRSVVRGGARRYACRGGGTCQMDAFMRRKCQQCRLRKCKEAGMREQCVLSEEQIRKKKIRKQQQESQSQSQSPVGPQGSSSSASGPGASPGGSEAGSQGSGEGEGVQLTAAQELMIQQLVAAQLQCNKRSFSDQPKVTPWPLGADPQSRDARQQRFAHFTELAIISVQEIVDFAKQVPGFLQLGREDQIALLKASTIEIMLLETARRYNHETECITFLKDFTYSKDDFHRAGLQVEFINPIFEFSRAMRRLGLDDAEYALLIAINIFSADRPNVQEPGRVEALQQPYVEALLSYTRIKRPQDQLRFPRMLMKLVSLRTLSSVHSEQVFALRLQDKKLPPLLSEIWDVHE
Hits are given with their value; – = inactive; ? = inconclusive; · = no result shown. A selection: hits, their analogues and other compounds. The true share with any hit is near 4.2%.

SMILES	Wnt act	ssDAF12 agonist	hcDAF12 agonist	esBAF inh	hgDAF12 agonist	DAX1 StAR inh	hgDAF12 conf	LXRb DAF12 ctr
Nc1cc(Cl)ccc1Oc1ccc2ccccc2c1	–	–	–	·	22.1	–	–	–
Cc1cc(C(=O)Nc2ccc3c(c2)CCC3)ccc1[N+](=O)[O-]	51.3	–	–	·	14.1	–	16.6	–
Cc1ccc(C(=O)/C=C/c2ccc3c(c2)OCCO3)c(O)c1	–	–	–	·	14	–	–	–
CN1/C(=C\C(=O)c2cccnc2)Sc2ccccc21	·	–	–	·	17.6	–	11.5	–
O=C(NC(=S)Nc1ccc(F)cc1)c1ccc2c(c1)OCCO2	?	–	–	·	17	3.7	11	–
COc1ccccc1OCCNC(=O)CSC(=S)N1CCCC1	–	–	–	–	–	–	·	·
COc1ccc(CCC(=O)NNC(=S)NCc2ccc(F)cc2)cc1	–	–	–	·	14.1	–	–	–
O=C(N[C@@H]1C=C[C@H](CC(=O)N2CCOCC2)O[C@H]1CO)c1cccc(F)c1	·	·	·	–	·	·	·	·
CCCCc1cc(=O)oc2cc(C)cc(OCC(=O)Nc3ccccn3)c12	–	–	–	–	15.2	–	–	–
CC1=Nc2ccccc2N=C(NC(=O)c2ccccc2)C1c1ccccc1 (stereo unspecified)	–	–	–	–	19	–	–	–
CN(C[C@H]1N[C@@H](CO)[C@@H]1c1ccc(-c2cccc(F)c2)cc1)S(C)(=O)=O	·	·	·	–	·	·	·	·
COc1ccc2ccccc2c1C1NC(=O)c2ccccc2N1 (stereo unspecified)	–	–	–	·	14	–	–	–
CC(C=NNc1ccc([N+](=O)[O-])cn1)=Cc1ccccc1	64	–	–	–	17	3.7	17	–
O=C(O)c1ccc(-c2nnc(-c3ccc([N+](=O)[O-])cc3)o2)cc1	–	–	–	–	–	–	·	·
CNC[C@@H]1OCCCC[C@@H](C)Oc2ccc(NC(=O)Cc3ccccc3)cc2C(=O)N([C@H](C)CO)C[C@@H]1C	·	·	·	–	·	·	·	·
CCCN(C)C[C@H]1Oc2ncc(-c3ccccc3)cc2C(=O)N([C@@H](C)CO)C[C@H]1C	·	·	·	–	·	·	·	·
O=C1NC(c2ccc3ccccc3c2)Nc2ccccc21 (stereo unspecified)	–	–	–	–	14	–	13	–
Cc1ccc(Nc2cc(C)c3c(O)cccc3n2)cc1C	–	–	–	–	14.7	–	15.0	–
FC(F)(F)c1cnc(-c2cnc(-c3ccccn3)nc2)c(Cl)c1	?	–	–	–	16.6	4.4	13.7	–
CCC(C)c1ccc(OCc2ccc(C(=O)OC)o2)cc1 (stereo unspecified)	–	1.0	–	·	15.2	–	17.8	–
CCC(=O)Nc1nc(-c2ccc3c(c2)OCCO3)cs1	–	–	–	?	19.2	–	16.0	–
O=C(Nc1ccc2c(c1)CCC2)c1cccs1	55.1	1.2	–	·	15.9	–	17.3	–
Cc1ccc2nc(-c3ccc(NC(=O)COC(=O)c4ccco4)cc3)sc2c1	·	–	–	·	21	4.1	19	–
CCCCn1c(NC(=O)c2ccccc2)nc2ccccc21	–	–	–	–	–	–	·	·
C[C@H]1CN([C@@H](C)CO)C(=O)c2cc(NS(=O)(=O)c3cccs3)ccc2O[C@H]1CN(C)C(=O)NC1CCCCC1	·	·	·	–	·	·	·	·
SMILES	Wnt act	ssDAF12 agonist	hcDAF12 agonist	esBAF inh	hgDAF12 agonist	DAX1 StAR inh	hgDAF12 conf	LXRb DAF12 ctr
CCNC(=O)C[C@H]1CC[C@@H]2[C@@H](COc3ccc(NC(=O)Nc4ccc(F)cc4)cc3C(=O)N2C)O1	·	·	·	–	·	·	·	·
Cc1cccc(C2(c3cccc(C)c3)CC2C(=O)NCC2CCCO2)c1 (stereo unspecified)	–	–	–	·	–	–	·	·
C=CCN=Cc1sc2ccc(OCC)cc2c1O	–	–	5.6	·	14	–	–	–
COc1ccc(S(=O)(=O)Nc2ccc3c(c2)C(=O)N([C@@H](C)CO)C[C@H](C)[C@@H](CN(C)C(=O)C2CCCCC2)OCCCC[C@@H](C)O3)cc1	·	·	·	–	·	·	·	·
O=C1/C(=C/c2ccccc2)CCCc2ccccc21	–	–	–	49	14	–	11	–
NC(=O)c1ccc(-c2noc(-c3ccccc3F)n2)cc1	–	–	5.6	–	15.1	–	13.3	–
Cc1cccc(-c2nsc(SCC(=O)NCC3CCCO3)n2)c1 (stereo unspecified)	–	–	–	·	18	–	–	–
CC(C)NC(=O)Nc1ccc2c(c1)C(=O)N([C@H](C)CO)C[C@@H](C)[C@H](CN(C)S(=O)(=O)c1ccc(Cl)cc1)OCCCC[C@H](C)O2	·	·	·	–	·	·	·	·
Cc1ccc(NC(=S)NC(=O)C2CCC2)cc1C	–	–	–	84	14	–	11	–
Cc1cc(NC(=O)c2cc(C3CC3)on2)no1	–	–	–	49	15	–	–	–
CC(C)NC(=O)N1CC[C@@H]2[C@H]1c1cc(-c3ccccc3)ccc1N(C)[C@H]2CO	·	·	·	–	·	·	·	·
Cc1ccc2nc(-c3ccc(NC(=S)NCCC(C)C)cc3)sc2c1	49	–	–	–	14	–	15	–
O=C(Nc1ccc2c(c1)CCC2)c1cnc(Cl)c(Cl)c1	–	1.1	–	·	14.8	–	19.1	–
C[C@@H]1CN([C@@H](C)CO)C(=O)Cc2cc(N(C)C)ccc2O[C@H]1CN(C)S(=O)(=O)c1ccc(Cl)cc1	·	·	·	–	·	·	·	·
O=C(Nc1ncc([N+](=O)[O-])s1)c1cccc([N+](=O)[O-])c1	38	–	5.9	–	14	–	–	–
Cc1nn(C)cc1NC(=O)C[C@H]1CC[C@H]2[C@@H](COc3ccc(NC(=O)Nc4cccc(Cl)c4)cc3C(=O)N2C)O1	·	·	·	–	·	·	·	·
O=C(/C=C/c1ccc2c(c1)OCO2)Nc1ccc(Cl)cn1	–	–	–	·	15	4.3	13	–
CCCC1CCC(c2ccc(OCC)cc2)=CC1=O (stereo unspecified)	53	–	–	–	14	–	16	–
CC(=O)c1sc(-c2ccc(Cl)cc2)nc1C	–	–	–	·	–	–	·	·
CCOC(=O)Cc1ccc2sc(-c3ccccc3)nc2c1	·	–	–	69.3	13.4	–	13.6	–
CCCCN(C)C/C(O)=C(\C#N)c1nc(-c2ccccc2)cs1	·	–	–	·	–	–	·	·
C=C(C)CN(CC)C(=O)CCc1nnc(CCCc2ccccc2)o1	–	–	–	·	17	–	12	–
O=C(COC(=O)c1cc2ccccc2oc1=O)Nc1ccc(F)cc1F	47	–	–	46	17	–	16	–
O=C(O)c1ccc(N=NN2CCCCC2)cc1	–	–	–	·	14.2	–	12.3	–
CCc1ccc(OCc2ccc(C(=O)OC)o2)cc1	30.6	–	–	?	16.8	–	13.6	–
CCCC(=O)Nc1ccc2c(c1)OC[C@@H](C)N(Cc1cccc(F)c1)C[C@@H](C)[C@H](OC)CN(C)C2=O	·	·	·	–	·	·	·	·
Cc1ccc(-c2nc3ccccc3s2)cc1NC(=S)NC(=O)c1ccccc1	–	1.6	5.7	–	15	–	16	–
CN(C)CCCNc1oc(-c2ccc(Cl)cc2)nc1C#N	·	–	–	–	–	–	·	·
Cc1cc(C)n(-c2cc(-n3nc(C)cc3C)ncn2)n1	·	–	–	–	–	–	·	·
